KB-3-1 cytotox – qHTS assay for MDR1-selective chemotherapeutics: Primary screen using the parental adenocarcinoma cell KB-3-1. KB-3-1 viability, CellTiter-Glo ATP luminescence, 72 h. Potency, µM (top dose mostly 46.1 µM), most hits filed as cytotoxic. actives 1.4% (n = 400,000). AID 1347075, 2019; note: % is set by controls: 0 for no effect and ±100 for the full control effect; nearly all actives have a fitted effect of over 60% in size
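Cells are dispensed, compounds pinned in, plates held at 37 °C for 72 h, then CellTiter-Glo is added and luminescence read after 10 minutes. Cell line: parental KB-3-1 in phenol-red-free DMEM, 10% FBS.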
SW480 rereplic – A quantitative high throughput screen for small molecules that induce DNA re-replication in SW480 colon adenocarcinoma cells; Potency, µM (highest dose often 46.1 µM), without a hit: at the highest dose re-replication activation, hits mostly activators; SW480 DNA re-replication, Hoechst DNA content imaging, 48 h; actives 1.8% (n = 340,000); note: % of control where 0% means no effect; nearly all actives have a fitted effect of over 55% in size
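Compounds, transferred as 23 nL by pin tool, were incubated with cells for 48 hr; DNA content per nucleus was then quantified by Hoechst staining and fluorescence plate imaging.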
ELG1 repair inh – qHTS screen for small molecules that inhibit ELG1-dependent DNA repair in human embryonic kidney (HEK293T) cells expressing luciferase-tagged ELG1; HEK293T ELG1-luciferase reporter, luminescence, 16 h; DNA damage induced by 5-fluorouridine; Potency, µM (top dose mostly 46.1 µM), for inactives: at the highest dose activity change, negative = inhibition, hits mostly inhibitors; actives 2.3% (n = 330,000); AID 504467, 2011; note: % is set by controls: 0 for no effect and ±100 for the full control effect; nearly all actives have a fitted effect of over 55% in size
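Reporter activity after DNA damage by 5-fluorouridine is monitored. Compound-treated cells incubate 16 hr at 37 °C, then ONE-Glo is added for 30 min before luminescence reading.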
KB-V1 MDR tox – qHTS assay for MDR1-selective chemotherapeutics: Primary screen using the drug-selected MDR subline cells KB-V1; KB-V1 MDR cells viability, CellTiter-Glo, 72 h; Potency, µM (doses to about 46.1 µM), hits mostly cytotoxic; actives 3.4% (n = 400,000); note: % is set by controls: 0 for no effect and ±100 for the full control effect; nearly all actives have a fitted effect of over 60% in size
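Luminescent ATP read-out (CellTiter-Glo, 10 min) measures survival of drug-selected KB-V1 MDR cells after 72 h, 37 degrees C compound exposure. Medium: phenol-red-free DMEM, 10% FBS. Values from fitted concentration-response curves.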
MCF10A rerep – A quantitative high throughput screen for small molecules that induce DNA re-replication in MCF 10a normal breast cells; Potency, µM (doses to about 46.1 µM), for the others: at the highest dose activity, positive = re-replication, hits mostly activators; actives 2.9% (n = 350,000); AID 624296, 2012; MCF 10A DNA re-replication, Hoechst nuclear intensity, 48 h; note: % of control where 0% means no effect; nearly all actives have a fitted effect of over 50% in size
* hit, by the source's call; i = inactive; ? = inconclusive; · = no result shown; [ ] = dose if it differs, or a comment. Rows were chosen to be rich in hits. Some 8.1% of all compounds tested hit in one or more screens of this group. Calls come from the whole dose curve; as a rule, active = well fitted curve in the direction sought with a large enough effect; inconclusive = small, poorly fitted or top-dose-only effect, or another doubt; inactive = no such curve, though single readings can be large; an effect the other way counts as inactive or inconclusive. Potency is the fitted concentration of half-maximal effect.

SMILES | KB-3-1 cytotox | SW480 rereplic | ELG1 repair inh | KB-V1 MDR tox | MCF10A rerep
Cc1ccc(S(=O)(=O)Nc2ccc3c(c2)nc2n3CCN(Cc3ccccc3)C2)cc1 | i | 1% | ? | 16µM* | -1%
Cc1ccn2c(=O)c(NC(=O)c3cccc([N+](=O)[O-])c3C)c(C)nc2c1 | ? | · | · | i | ·
CC(C)CNC(=O)c1ccccc1NC(=O)c1ccc(CSc2ccccc2)cc1 | i | 18% | 0% | 13µM* | ?
CCN(CC)S(=O)(=O)c1ccc2c(c1)N(CC(=O)Nc1ccc(C)cc1C)C(=O)C1CCCN21 (stereo unspecified) | i | · | · | i | ·
CCOc1ccccc1NC(=O)CSc1nncc2ccccc12 | i | -4% | 13% | i | ?
O=C(NCc1cccc(Cl)c1)C1CCCN(c2ncnc3c2nc2n3CCCCC2)C1 (stereo unspecified) | i | -5% | ? | i | 7%
CC(C)CC(=O)NC(=S)Nc1cc(C(F)(F)F)ccc1N1CCOCC1 | i | ? | -2% | 18µM* | 2%
COc1cc(C(=O)Nc2cccc(-c3cn4cccnc4n3)c2)cc(OC)c1OC | i | 9%[1.84 µM] | ? | i | 19%
Cc1ccc(NC(=O)c2ccccc2N2C(=O)C3C4C=CC(C5CC45)C3C2=O)cc1C (stereo unspecified) | · | 4% | 2% | · | ?
COc1ccc(C(C)=NNc2ccc([N+](=O)[O-])cc2S(=O)(=O)Nc2ccccc2C(=O)O)c(OC)c1 | i | ? | -2% | i | 9.2µM*
O=C(CC(NC(=O)c1ccccc1Cl)c1ccccc1)NCCc1ccc(Cl)cc1 (stereo unspecified) | i | -3% | 16% | 8.2µM* | 4%
Cc1cccc2cc(C#N)c(NCCNS(=O)(=O)c3ccccc3)nc12 | i | ? | 2% | ? | 21µM*
COc1ccc(-c2c(C)[nH]n3c(=O)c(Cc4ccccc4)c(C)nc23)cc1 | ? | ? | ? | 16µM* | 22%
Cc1cc(Nc2ccc(F)cc2)n2c(nc3ccccc32)c1C#N | i | · | · | i | ·
CCC1=Nc2cc(C(=O)NCCCOC)ccc2Sc2ccccc21 | 0.82µM* | 1.3µM* | ? | 0.23µM* | ?
COCCCNC(=O)C(=O)Nc1ccc2c(c1)N(S(=O)(=O)c1cccs1)CCC2 | 1.2µM* | 1µM* | 20% | 1µM* | 1.3µM*
O=C(COC(=O)/C=C/c1cccc(C(F)(F)F)c1)NC(=O)NCc1ccco1 | i | -1% | 14% | i | ?
CCC(CC)C(=O)Nc1ccc2nc(SCC(=O)N3CCc4ccccc43)sc2c1 | i | · | · | i | ·
O=C(Nc1ccc2c(c1)OCCO2)c1cc2sccc2n1Cc1ccccc1 | i | 2% | ? | ? | 6%
Cc1ccc(-c2c[n+](Cc3cccc(Cl)c3)c3n2CCC3)cc1 | 8.2µM* | -5% | 10µM* | i | 9%
Cc1cc(=O)oc2c(C)c(OCC(=O)Nc3cccnc3)ccc12 | i | -2% | ? | i | 0%
COc1cc2c(-c3cc(Br)ccc3O)nc3c(c(C)nn3-c3ccccc3)c2cc1OC | i | · | · | i | ·
Nn1c(COc2ccccc2F)nnc1SCC(=O)NC1CCCC1 | i | 0% | 7% | i | 0%
CCC(=O)O[C@@H](OP(=O)(CCCCc1ccccc1)CC(=O)N1C[C@H](C2CCCCC2)C[C@H]1C(=O)O)C(C)C (stereo partly specified) | · | 1% | · | · | 15%
N=c1oc2cc(O)ccc2cc1C(=O)Nc1ccccn1 | · | · | 8% | · | ·
SMILES | KB-3-1 cytotox | SW480 rereplic | ELG1 repair inh | KB-V1 MDR tox | MCF10A rerep
Nc1cccc2c1C(=O)N(Cc1cccc(Cl)c1)C2=O | i | ? | 8% | i | 16µM*
COc1cccc(Cn2c(C(C)n3c(-c4cnccn4)nc4ccccc43)nc3ccccc32)c1 (stereo unspecified) | ? | · | · | 16µM* | ·
Cc1cccc(-c2noc(-c3ccc(Cl)cc3[N+](=O)[O-])n2)c1 | i | 3% | ? | ? | ?
NC(N)=Nc1nc(-c2ccccc2)c2cc(F)ccc2n1 | 23µM* | 8%[1.84 µM] | 0% | i | ?
COc1ccccc1N1CCN(c2ncnc3c2nc2n3CCCC2)CC1 | i | · | · | ? | ·
O=C(NCC(c1cccnc1)N1CCN(c2ccccc2F)CC1)C(=O)Nc1ccc(F)cc1F (stereo unspecified) | i | · | · | i | ·
O=C(Nc1ccc(-c2nc3ccccc3o2)cc1)c1ccc(N2C(=O)C3C4C=CC(C4)C3C2=O)cc1 (stereo unspecified) | i | 11% | 10% | 4.1µM* | ?
C[C@@H]1CN([C@@H](C)CO)C(=O)CCCn2nncc2CO[C@@H]1CN(C)C(=O)Nc1ccnc(N2CCOCC2)c1 | i | · | · | i | ·
O=C(O)c1ccc(-c2ccc(/C=N/Nc3ccc([N+](=O)[O-])cc3)o2)cc1 | i | 18µM* | 18% | i | 18µM*
Cc1ccc(-c2csc(-c3c[nH]c4ccccc34)n2)c(C)c1 | ? | ? | 24% | ? | 15µM*
CCN(CC)C(=O)c1ccc(Nc2nnc(C)c3ccccc23)cc1 | i | -6% | ? | 12µM* | -3%
CN(C(=O)c1ccco1)c1nc(CC(=O)Nc2ccccc2)cs1 | i | -4% | 2% | i | 30%
O=C(O)CCc1ccc(-c2ccc(Cl)cc2)o1 | i | ? | ? | i | 21µM*
Cn1c(SCC(=O)c2ccc(F)cc2)nnc1-c1ccccc1Br | ? | · | · | 23µM* | ·
CC(=NO)C1CCC2C3CCC4CC(=NO)CCC4(C)C3C(C)(O)CC12C (stereo unspecified) | i | 3% | · | 12µM* | 28%
COc1ccc(NC(=O)c2cc3c(s2)-c2c(C)cccc2OC3)cc1Cl | i | · | · | i | ·
Cc1ccc(S(=O)(=O)Cc2ccc(C(=O)NCc3ccc4c(c3)OCO4)o2)cc1 | i | -6% | ? | 9.2µM* | 13%
CCSc1nnc([C@H](Cc2ccccc2)NC(=O)OC(C)(C)C)o1 | i | 2% | 7% | 16µM* | 7%
Cc1cc(C)n(CC(O)CN(c2ccccc2)S(=O)(=O)c2ccccc2)n1 (stereo unspecified) | i | -2% | -13% | i | 1%
O=C(N/N=C/c1ccc2c(c1)OCO2)c1ccc(COCC(F)(F)C(F)F)cc1 | 8.2µM* | 6.5µM* | -4% | i | ?
Cc1ccc(C(=O)Nc2ccc3c(c2)N(C)C(=O)c2ccccc2S3)cc1 | 16µM* | · | · | ? | ·
CCOC(=O)C1(Cc2cccc(OC)c2)CCCN(Cc2cc(OC)c(O)c(OC)c2)C1 (stereo unspecified) | i | -5% | -16% | ? | -9%
CC(Nc1cc(N2CCN(C(=O)C(C)(C)C)CC2)ccc1[N+](=O)[O-])c1ccccc1 (stereo unspecified) | ? | 15% | ? | 10µM* | 18%
COc1ccccc1CNS(=O)(=O)CCNC1CC1 | i | -1% | · | i | 18%
